The text below walks through data of PubChem BioAssay (Tox21).

Each structure is given as a SMILES string. A number with no mark means an inactive call. Records with an inconclusive call do not appear. Active and inactive are the calls of the source. The call rests on the fitted dose curve; in most records, active means well fitted curve in the direction sought with a large enough effect in the repeat runs; inconclusive means weak or mixed curves; inactive means no such curve, though single readings can be large; an effect the other way counts as inactive or inconclusive.

The nature of test [1]: A CellTox Green Cytotoxicity Assay to monitor cytotoxicity in HEK293 cells - 40 hour (AID 1224871). Further: nearly all actives have a fitted effect of over 45% in size. Further: potency means the concentration at half of the fitted maximal effect. In short, it runs like this:
(§1)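 Fluorescence intensity, read at 0, 8, 16, 24, 32 and 40 h of compound treatment, reflected dye binding to DNA of dead HEK293 cells; compounds (23 nL, DMSO) were added 5 h after plating cells with reagent.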

Test [2] in a line: A CellTox Green Cytotoxicity Assay to monitor cytotoxicity in HEK293 cells - 24 hour (AID 1224875). Further: nearly all actives have a fitted effect of over 45% in size. Further: potency means the concentration at half of the fitted maximal effect. On activity change: series mostly up to about 77 µM. In short, it runs like this: as §1
Test [3] is described as follows: A CellTox Green Cytotoxicity Assay to monitor cytotoxicity in HepG2 cells - 16 hour (AID 1224876). Further: nearly all actives have a fitted effect of over 45% in size. Further: potency means the concentration at half of the fitted maximal effect. In short, it runs like this:
(§2)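 Using 1536-well format, dye-containing HepG2 suspension was seeded, allowed 5 h at 37 C/5% CO2, dosed by pintool with compounds, positive and negative controls, and imaged for fluorescence across 40 h.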

Test [4] in a line: qHTS RealTime-Glo MT Cell Viability Assay in HepG2 cells - 32 hour (AID 1224877). Further: nearly all actives have a fitted effect of over 55% in size. In a few lines: (§3)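 qHTS, HepG2, 600 cells/well, RealTime-Glo (NanoLuc + prosubstrate) added with cells; 5 h preincubation; DMSO compound addition; 37 C; luminescence at 0/8/16/24/32/40 h.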
Background: qHTS replaces the single test concentration by a dilution series.

Test [5] in a line: A CellTox Green Cytotoxicity Assay to monitor cytotoxicity in HepG2 cells - 24 hour (AID 1224878). Further: nearly all actives have a fitted effect of over 45% in size. Further: potency means the concentration at half of the fitted maximal effect. In a few lines: as §2
A short description of test [6]: qHTS RealTime-Glo MT Cell Viability Assay in HEK293 cells - 0 hour (AID 1224880). Further: nearly all actives have a fitted effect of over 45% in size. Further: potency means the concentration at half of the fitted maximal effect. On activity change, negative = cytotoxicity: top concentration of the series differs between compounds. In a few lines:
(§4)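 Viable HEK293 cells reduce a cell-permeant prosubstrate; the product diffuses out and is consumed by NanoLuc in the medium to give light. Compounds went in after a 5 h incubation and plates were read over the treatment course.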

Test [7] can be described thus: A CellTox Green Cytotoxicity Assay to monitor cytotoxicity in HepG2 cells - 0 hour (AID 1224882). Further: nearly all actives have a fitted effect of over 35% in size. Further: potency means the concentration at half of the fitted maximal effect. In a few lines:
as §2

Test [8] in a line: A CellTox Green Cytotoxicity Assay to monitor cytotoxicity in HepG2 cells - 32 hour (AID 1224883). Further: nearly all actives have a fitted effect of over 50% in size. Further: potency means the concentration at half of the fitted maximal effect. In a few lines:
as §2

The nature of test [9]: A CellTox Green Cytotoxicity Assay to monitor cytotoxicity in HEK293 cells - 8 hour (AID 1224884). Further: nearly all actives have a fitted effect of over 35% in size. Further: potency means the concentration at half of the fitted maximal effect. In short, it runs like this:
as §1

Test [10] can be described thus: A CellTox Green Cytotoxicity Assay to monitor cytotoxicity in HEK293 cells - 16 hour (AID 1224888). Further: nearly all actives have a fitted effect of over 35% in size. Further: potency means the concentration at half of the fitted maximal effect. In short, it runs like this:
as §1

The nature of test [11]: A CellTox Green Cytotoxicity Assay to monitor cytotoxicity in HepG2 cells - 8 hour (AID 1224890). Further: nearly all actives have a fitted effect of over 45% in size. Further: potency means the concentration at half of the fitted maximal effect. In short, it runs like this: as §2
Test [12] is described as follows: qHTS RealTime-Glo MT Cell Viability Assay in HEK293 cells - 16 hour (AID 1224872). Further: top concentration of the series differs between compounds; nearly all actives have a fitted effect of over 50% in size. In short, it runs like this:
(§5)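 Assay medium contained NanoLuc luciferase plus cell-permeant prosubstrate, added with HEK293 cells at 600 cells/well. After 5 h at 37 C/5% CO2 compounds were added; plates stayed at 37 C for 40 h with serial luminescence reads.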

Test [13] is described as follows: qHTS RealTime-Glo MT Cell Viability Assay in HepG2 cells - 8 hour (AID 1224873). Further: nearly all actives have a fitted effect of over 55% in size. In a few lines:
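HepG2 cells mixed with RealTime-Glo MT reagents (NanoLuc plus cell-permeant prosubstrate) were seeded at 600 cells/well, incubated 5 h at 37 C/5% CO2, then pinned with compounds in DMSO; nonlytic luminescence tracked viability during 40 h treatment.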

Test [14] in a line: qHTS RealTime-Glo MT Cell Viability Assay in HEK293 cells - 40 hour (AID 1224874). Further: nearly all actives have a fitted effect of over 50% in size. The conditions noted are these: RealTime-Glo luminescence; max response: hits give low values. In short, it runs like this: as §4
A short description of test [15]: A CellTox Green Cytotoxicity Assay to monitor cytotoxicity in HepG2 cells - 40 hour (AID 1224879). Further: nearly all actives have a fitted effect of over 40% in size. Further: potency means the concentration at half of the fitted maximal effect. In short, it runs like this: as §2
The nature of test [16]: A CellTox Green Cytotoxicity Assay to monitor cytotoxicity in HEK293 cells - 32 hour (AID 1224881). Further: nearly all actives have a fitted effect of over 40% in size. Further: potency means the concentration at half of the fitted maximal effect. In a few lines: as §1
A short description of test [17]: qHTS RealTime-Glo MT Cell Viability Assay in HepG2 cells - 16 hour (AID 1224885). Further: nearly all actives have a fitted effect of over 50% in size. In a few lines: as §3
Test [18] in a line: qHTS RealTime-Glo MT Cell Viability Assay in HEK293 cells - 24 hour (AID 1224886). In short, it runs like this:
as §5

Test [19] in a line: qHTS RealTime-Glo MT Cell Viability Assay in HEK293 cells - 8 hour (AID 1224887). In a few lines: as §4
Test [20] can be described thus: qHTS RealTime-Glo MT Cell Viability Assay in HepG2 cells - 0 hour (AID 1224889). Further: nearly all actives have a fitted effect of over 50% in size. Further: potency means the concentration at half of the fitted maximal effect. In short, it runs like this:
as §3
On the % scale 0 is the no-effect control and ±100 the full control effect.

In the case of `CCO[C@@H]1O[C@H](C(COCc2ccccc2)OCc2ccccc2)[C@H](OCc2ccccc2)[C@H]1O` (stereo partly specified), the Potency entry in [1], in test [2], in test [3], in test [4], in [5] and in [6] was “inactive” throughout. Further, the Potency result in [7], in test [8], in test [9], in test [10] and in test [11] was “inactive” in each case.

On to `Cc1cccc(C(=O)O)c1O`, for which the Potency result in test [12], in test [13], in [2], in [3], in test [4] and in [5] was “inactive” in each case. Besides, the Potency result in [15], in test [6], in [16], in test [7], in [8] and in test [9] was “inactive” throughout. The Potency result in [17], in test [18], in [19], in test [10], in [20] and in test [11] was “inactive” in each case. Further, in test [14], the max response was 6.77%.

Regarding `Cc1ccc(O)c(N)c1`, the Potency result in [1], in [13], in test [2], in [3], in test [4] and in test [16] was “inactive” throughout. Moreover, the Potency result in test [7], in test [9], in test [17], in test [10], in test [20] and in test [11] was “inactive” throughout.

`CCCCCCCCCCCC(=O)OCC(C)OC(=O)CCCCC(=O)O` (stereo unspecified): the Potency result in test [12], in [13], in test [2], in [3], in test [4] and in [5] was “inactive” throughout. Moreover, the Potency entry in test [15], in test [6], in test [7], in test [8], in [9] and in test [17] was “inactive” each time. The Potency result in [18], in test [19], in test [10], in [20] and in test [11] was “inactive” each time. In test [14], the max response is 14.1%.

In the case of `CCCNCCC`, the Potency result in test [12], in test [13], in [2], in test [3], in test [4] and in [5] was “inactive” in each case. Further, the Potency entry in test [15], in [6], in [16], in [7], in [8] and in test [9] was “inactive” in each case. The Potency result in test [17], in test [18], in test [19], in test [10], in [20] and in test [11] was “inactive” each time. Also, the max response in [14] was -5.51%.

In the case of `CC(C)(C)C1CCC(=O)CC1`, the Potency result in test [12], in test [13], in [2], in [4], in test [5] and in test [15] was “inactive” each time. The Potency entry in test [6], in test [7], in [8], in test [9], in test [17] and in test [18] was “inactive” each time. Also, the Potency result in test [19], in [10], in test [20] and in [11] was “inactive” in each case. Also, the max response in test [14] was 0.275%.

As for `C=C(C)C(=O)OCCCCCCCCCC`, the Potency entry in [12], in test [13], in [3], in test [4], in test [5] and in test [15] was “inactive” throughout. For the same molecule, the Potency result in test [6], in test [7], in test [8], in test [9], in test [17] and in [18] was “inactive” throughout. The Potency entry in test [19], in test [20] and in test [11] was “inactive” throughout. Also, in test [14], the max response is 14.3%.

As for `O=C1OC2(c3ccc(O)cc3Oc3cc(O)ccc32)c2ccc(N=C=S)cc21`, the Potency in test [1] is 12.5 µM (active); in [2] it was 17.7 µM (active); in test [3], 15.8 µM (active); in test [5], 15.8 µM (active); in test [15], 15.8 µM (active); in test [6], 44.4 µM (active). In addition, the Potency in test [16] is 17.7 µM (active); in test [7], 15.8 µM (active); in test [8], 15.8 µM (active); in test [9], 15.8 µM (active); in test [10], 12.5 µM (active); in test [20] it was 22.3 µM (active). The Potency in test [11] was 15.8 µM (active).

For the molecule `O=C(O)CN(CCN(CC(=O)O)CC(=O)O)CC(=O)O`, the activity change, negative = cytotoxicity in test [12] is 0.0628% [at 2.72 µM]; in test [6], 0.0989% [at 2.72 µM]; in test [18], 5.68% [at 2.72 µM]; in test [19] it was -1.21% [at 2.72 µM]; in test [20], -5.49% [at 2.72 µM]. The viability change, negative = cytotoxic in test [13] is -13.2% [at 2.72 µM]. In test [14], the max response is 7.27%. For the same molecule, the Potency in [3] was 1.74 µM (active); in test [5], 1.74 µM (active); in test [15], 1.96 µM (active); in [7], 1.74 µM (active); in test [8] it was 1.74 µM (active); in [9], 1.96 µM (active). Also, the Potency in [10] is 1.96 µM (active); in test [11], 1.74 µM (active). Further, the activity change, negative = cytotoxic is 4.09% [at 2.72 µM] in test [4] and -5.14% [at 2.72 µM] in test [17].

For `O=C(O)c1cc(N=Nc2ccc([N+](=O)[O-])cc2)ccc1O`, the Potency result in test [12], in [13], in [2], in [3], in test [4] and in test [5] was “inactive” in each case. In addition, the Potency entry in test [15], in test [16], in test [7], in [8], in [9] and in test [17] was “inactive” in each case. Besides, the Potency entry in test [18], in [19], in [10], in test [20] and in [11] was “inactive” throughout. In addition, in test [14], the max response is -17%.

As for `COc1ccc(NC(=O)CC(C)=O)cc1`, the Potency entry in [12], in test [13], in test [3], in [4], in [5] and in [15] was “inactive” each time. Besides, the Potency entry in test [6], in test [7], in [8], in [9], in test [17] and in test [18] was “inactive” each time. In addition, the Potency result in test [19], in test [20] and in test [11] was “inactive” throughout. Further, in test [14], the max response was 8.59%.

In the case of `C=CCCC(=O)/C=C/C1C(C)=CCCC1(C)C` (stereo unspecified), the Potency entry in [12], in [13], in test [3], in test [4], in test [5] and in test [15] was “inactive” throughout. Moreover, the Potency entry in test [6], in [7], in [8], in test [9], in test [17] and in [18] was “inactive” in each case. Further, the Potency entry in [19], in [20] and in [11] was “inactive” each time. Besides, the max response in test [14] was -12.7%. Also, the Potency in [2] was 34.7 µM (active); in test [16], 24.5 µM (active).

Consider `O=C(/C=C/c1ccc(O)c(O)c1)O[C@@H](C(=O)O)[C@@H](OC(=O)/C=C/c1ccc(O)c(O)c1)C(=O)O`, for which the Potency result in [12], in test [13], in test [2], in test [3], in test [4] and in [5] was “inactive” in each case. Further, the Potency result in test [15], in test [6], in [16], in test [7], in test [8] and in [9] was “inactive” throughout. The Potency result in [17], in test [18], in test [19], in test [10], in test [20] and in test [11] was “inactive” in each case. The max response in [14] is 1.33%.

As to `COC(=O)C1=C(C)NC(C)=C(C(=O)OCCN2CCN(C(c3ccccc3)c3ccccc3)CC2)C1c1cccc([N+](=O)[O-])c1` (stereo unspecified), the Potency result in test [1], in test [2], in [3], in test [5], in test [15] and in [6] was “inactive” throughout. For the same molecule, the Potency entry in test [16], in test [7], in [8], in test [9], in [10] and in [20] was “inactive” throughout. For the same molecule, the Potency entry in [11] is “inactive”.
